The nature of assay [1]: qHTS assay to test for compound auto fluorescence at 535 nm (green) in HEK293 cells (AID 720680). For orientation: Quantitative high-throughput screening tests each substance at several concentrations.
A short description of assay [2]: qHTS assay to test for compound auto fluorescence at 460 nm (blue) in HEK293 cell free culture (AID 720681). In short, it runs like this: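 Test compounds were pinned into cell-free culture medium (DMEM with 10% FBS) and fluorescence was read directly at Ex/Em 405/460 nm. Signals were expressed as fluorescence equivalents of triamterene, with DMSO vehicle as control.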

The nature of assay [3]: qHTS assay to test for compound auto fluorescence at 535 nm (green) in HEK293 cell free culture (AID 720682). The method, boiled down: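 No cells present: wells hold DMEM supplemented with 10% FBS, into which compound or vehicle is pinned. Green emission is then recorded (485 nm excitation, 535 nm emission) and scaled to fluorescein.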
Assay [4] is described as follows: qHTS assay to test for compound auto fluorescence at 590 nm (red) in HEK293 cell free culture (AID 720683). The method, boiled down: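 Tox21 10K library compounds were pinned into cell-free DMEM with 10% FBS and fluorescence was read at excitation 540 nm. Activity is expressed as Rose Bengal sodium equivalency.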
Assay [5] can be described thus: qHTS assay to test for compound auto fluorescence at 590 nm (red) in HepG2 cell free culture (AID 720684). The method, boiled down: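 Red fluorescence (540 nm excitation, 590 nm emission) was measured after compound transfer into cell-free MEM supplemented with 10% FBS. Values are equivalencies against Rose Bengal sodium.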
Assay [6] in a line: qHTS assay to test for compound auto fluorescence at 460 nm (blue) in HepG2 cell free culture (AID 720685). In short, it runs like this: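 Compound (23 nL) or DMSO pinned into cell-free MEM with 10% FBS; blue fluorescence read at 405/460 nm excitation/emission, expressed as auto-fluorescence equivalency to triamterene.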
Assay [7] can be described thus: qHTS assay to test for compound auto fluorescence at 535 nm (green) in HepG2 cell free culture (AID 720686).
The nature of assay [8]: qHTS assay to test for compound auto fluorescence at 460 nm (blue) in HepG2 cells (AID 720687). The method, boiled down: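 Cells (2,000/well in MEM with 10% FBS) attached overnight at 37 C, then were exposed to compound or DMSO for 1 hr at 37 C, 5% CO2. Fluorescence read at Ex/Em 405/460 nm, expressed as triamterene-equivalent signal.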
Assay [9] has as its target Glucocorticoid receptor (Homo sapiens) (UniProt P04150). Description: qHTS assay to identify small molecule agonists of the glucocorticoid receptor (GR) signaling pathway (AID 720691; active = well fitted activation curve with a large enough effect in the signal ratio in the repeat runs, not every such curve was filed as active; the % refers to the signal ratio). In short, it runs like this:
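Reporter read-out: fluorescence intensity following 2 h room-temperature LiveBLAzer B/G FRET substrate loading. Prior step: GR-bla HeLa cells held 4 h, then treated 18 h at 37 C.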

Assay [10] has the same target. Description: qHTS assay to identify small molecule antagonists of the glucocorticoid receptor (GR) signaling pathway (AID 720692; active = well fitted inhibition curve with a large enough effect in the signal ratio in the repeat runs, not every such curve was filed as active; the % refers to the signal ratio). The method, boiled down: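 Dexamethasone (5 nM final) stimulated a stably integrated GRE-beta-lactamase reporter in HeLa cells during 18 h co-incubation with compounds; signal was quantified as fluorescence intensity of B/G FRET substrate after 2 h.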

Assay [11] can be described thus: qHTS assay for identifying genotoxic compounds that show differential cytotoxicity against isogenic chicken DT40 cell lines with known DNA damage response pathways - wild type cell line (AID 743012). Note: nearly all actives have a fitted effect of over 60% in size. Note: potency is the fitted concentration of half-maximal effect. The method, boiled down: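 Using parental DT40 (300 cells/well), compounds delivered in DMSO incubate 40 h at 37 C/5% CO2. CellTiter-Glo reagent then stands 30 min at room temperature, and luminescence gives cell viability.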

A short description of assay [12]: qHTS assay for identifying genotoxic compounds that show differential cytotoxicity against isogenic chicken DT40 cell lines with known DNA damage response pathways - Rev3 mutant cell line (AID 743014). Note: nearly all actives have a fitted effect of over 55% in size. Note: potency is the fitted concentration of half-maximal effect.
Assay [13] in a line: qHTS assay for identifying genotoxic compounds that show differential cytotoxicity against isogenic chicken DT40 cell lines with known DNA damage response pathways - Rad54/Ku70 mutant cell line (AID 743015). Note: nearly all actives have a fitted effect of over 60% in size. Note: potency is the fitted concentration of half-maximal effect.
Assay [14] can be described thus: qHTS assay to identify small molecule antagonists of the androgen receptor (AR) signaling pathway - cell viability counter screen (AID 743033; note: nearly all actives have a fitted effect of over 45% in size).
Assay [15] in a line: qHTS assay to identify small molecule antagonists of the androgen receptor (AR) signaling pathway using the MDA cell line - cell viability counter screen (AID 743041; note: nearly all actives have a fitted effect of over 45% in size). In short, it runs like this: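 MDA-kb2 AR-luc human breast carcinoma cells (MMTV-luciferase, AR/GR responsive) were treated with compounds plus R1881 agonist for 16 h at 37 °C. Viability was read as CellTiter-Fluor fluorescence in the same wells as the reporter assay.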

A short description of assay [16]: qHTS assay to identify small molecule antagonists of the thyroid receptor (TR) signaling pathway - cell viability counter screen (AID 743064). Note: nearly all actives have a fitted effect of over 50% in size. The method, boiled down:
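Rat GH3 pituitary tumor cells stably expressing two TR response elements driving luciferase were plated, rested 4 h, then dosed with library compounds and T3 (1 nM final). After 23.5 h at 37 °C, CellTiter-Fluor was added for 30 min and fluorescence recorded.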

A short description of assay [17]: qHTS assay to identify small molecule antagonists of the glucocorticoid receptor (GR) signaling pathway - cell viability counter screen (AID 720693). Note: nearly all actives have a fitted effect of over 55% in size.

“And” between values parts separate entries of the source, which are not always exact repeats. Equal entries are not always repeated. Results filed as inconclusive are left out. The source made the active and inactive calls. Unless noted, calls come from the whole dose curve; as a rule, active = well fitted curve in the direction sought with a large enough effect in the repeat runs; inconclusive = weak or mixed curves; inactive = no such curve, though single readings can be large; an effect the other way counts as inactive or inconclusive.

Sequence of Glucocorticoid receptor (Homo sapiens) (P04150 whole entry, looked up): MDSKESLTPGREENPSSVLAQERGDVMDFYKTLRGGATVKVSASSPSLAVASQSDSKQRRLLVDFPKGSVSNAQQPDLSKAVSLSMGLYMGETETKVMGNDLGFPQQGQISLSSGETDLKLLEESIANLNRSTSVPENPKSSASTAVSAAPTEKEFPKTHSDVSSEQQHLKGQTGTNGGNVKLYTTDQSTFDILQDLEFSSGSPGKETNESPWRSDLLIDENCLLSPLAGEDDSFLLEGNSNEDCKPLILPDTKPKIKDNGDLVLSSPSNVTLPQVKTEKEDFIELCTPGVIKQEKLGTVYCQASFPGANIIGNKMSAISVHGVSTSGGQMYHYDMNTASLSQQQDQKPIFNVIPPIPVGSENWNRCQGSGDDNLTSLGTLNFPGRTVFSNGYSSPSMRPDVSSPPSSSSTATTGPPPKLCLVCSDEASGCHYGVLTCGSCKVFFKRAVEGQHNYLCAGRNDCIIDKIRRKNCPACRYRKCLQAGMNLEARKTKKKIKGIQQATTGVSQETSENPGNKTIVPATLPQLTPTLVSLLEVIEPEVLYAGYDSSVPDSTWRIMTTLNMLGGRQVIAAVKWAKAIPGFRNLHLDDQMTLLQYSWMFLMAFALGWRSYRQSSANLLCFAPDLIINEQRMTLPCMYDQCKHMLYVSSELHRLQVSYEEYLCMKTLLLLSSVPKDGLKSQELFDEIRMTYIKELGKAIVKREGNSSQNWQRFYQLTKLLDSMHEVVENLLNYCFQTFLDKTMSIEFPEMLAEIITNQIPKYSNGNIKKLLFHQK

For `O=C1CCc2ccccc2O1`, the Potency result in assay [1], in assay [2], in [3], in assay [4], in assay [5] and in [6] was “inactive” throughout. The Potency result in [7], in assay [8], in assay [9], in assay [10], in [11] and in assay [12] was “inactive” throughout. In addition, the Potency entry in [13], in [14], in assay [15] and in [16] was “inactive” each time.

As for `C=CC(C)(O)CCC=C(C)C` (stereo unspecified), the Potency result in assay [1], in [2], in assay [3], in assay [4], in assay [5] and in assay [6] was “inactive” each time. Besides, the Potency result in [7], in assay [8], in assay [9], in assay [10], in [11] and in assay [12] was “inactive” each time. Further, the Potency result in [13], in [14] and in assay [15] was “inactive” in each case.

With `O=C(O)c1cc(=O)[nH]c(=O)[nH]1`, the Potency entry in assay [1], in assay [2], in assay [3], in [4], in [5] and in assay [6] was “inactive” each time. In addition, the Potency result in assay [7], in assay [8], in assay [9], in assay [10], in [17] and in assay [11] was “inactive” each time. The Potency result in [12] and in assay [13] was “inactive” throughout.

For `c1ccc2ncccc2c1`, the Potency result in assay [1], in [2], in assay [3], in [4], in [5] and in [6] was “inactive” each time. The Potency entry in [7], in [8], in assay [9], in assay [10], in assay [11] and in assay [12] was “inactive” in each case. Besides, the Potency entry in [13] and in [14] was “inactive” in each case.

For `CCCCCCCC/C=C\CCCCCCCC(=O)O`, the Potency entry in assay [1], in assay [2], in [3], in assay [4], in assay [5] and in assay [6] was “inactive” in each case. The Potency result in assay [7], in assay [8], in [9], in assay [11], in assay [12] and in assay [14] was “inactive” throughout.

For `NC[C@H](O)c1ccc(O)c(O)c1`, the Potency entry in assay [1], in assay [2], in assay [3], in [4], in assay [5] and in assay [6] was “inactive” each time. For the same molecule, the Potency entry in [7], in assay [8], in [9], in assay [10], in assay [17] and in assay [15] was “inactive” throughout. In addition, the Potency in assay [11] is 23.7 µM (active) and 21.7 µM (active); in assay [12] it was 21.1 µM (active) and 17.2 µM (active); in [13] it was 24.3 µM (active).

`c1ccc2c(c1)ccc1cc3c(ccc4ccccc43)cc12`: the Potency result in assay [1], in [2], in assay [3], in assay [4], in assay [5] and in assay [6] was “inactive” each time. For the same molecule, the Potency result in assay [7], in assay [8], in assay [9], in assay [10], in [17] and in assay [11] was “inactive” each time. Besides, the Potency result in assay [12], in [14] and in [15] was “inactive” each time.

Turning to `OCCNCCO`, the Potency result in assay [1], in [2], in assay [3], in [4], in [5] and in assay [6] was “inactive” in each case. The Potency result in [7], in assay [8], in [9], in [10], in assay [11] and in assay [12] was “inactive” in each case. For the same molecule, the Potency result in assay [13], in assay [15] and in [16] was “inactive” each time.
